Screens as filed in PubChem.
SRC1 inh: SRC1 coactivator transcriptional activity inhibitors, primary screen, cell-based, luminescence. inhibition, % at 3.6 µM. HEK293 GAL4-SRC1 luciferase reporter. 0.12% of 360,000 active. Nuclear receptor coactivator 1 (Homo sapiens), Q15788;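 active means inhibition above the campaign mean plus 3 SD, with each screening campaign given its own cutoff, cut at about 60% in these data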;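 further: 0% = DMSO treated cells and 100% = gossypol at 36 µM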
SRC2 inh: inhibition of GAL4-SRC2 driven luciferase reporter, primary screen, SRC2 inhibitor project, cell-based, luminescence; HEK293 GAL4-SRC2 luciferase reporter; 0.17% of 370,000 active; Nuclear receptor coactivator 2 (Homo sapiens), Q15596; inhibition, % at 9 µM;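 active means inhibition above the mean inhibition of all tested compounds plus 3 SD, set per campaign, cut at about 52% in these data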;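 further: 0% = DMSO treated cells and 100% = cells given Gossypol at 36 µM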
NR2F2 inh: NR2F2 transcriptional activity inhibitors, primary screen, cell-based, luciferase reporter, HEK293T, luminescence; COUP transcription factor 2 (Homo sapiens), P24468; HEK293T NGFI-A luciferase reporter; inhibition, % at 8.6 µM; 0.7% of 370,000 active;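 active means inhibition above a per-plate cutoff, mean inhibition of test wells between control levels plus 3 SD, cut at about 38% in these data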;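 further: cells cotransfected with COUP-TFII expression vector driving the NGFI-A reporter; 0% = median of COUP-TF2 test wells and 100% = reporter-only cells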
NCOA3 inh: SRC3 coactivator transcriptional activity inhibitors, primary screen, cell-based, luminescence. Nuclear receptor coactivator 3 (Homo sapiens), Q9Y6Q9. HEK293 GAL4-SRC3 luciferase reporter. inhibition, % at 3.6 µM. 0.17% of 360,000 active. AID 588352, 2011;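 active means inhibition above a per-campaign cutoff, the mean of all compounds plus 3 SD, cut at about 60% in these data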;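 further: 0% = DMSO-treated cells and 100% = gossypol-treated cells at 36 µM; higher means less SRC3-driven luciferase light from the GAL4 reporter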
LRH-1 inv ag: LRH-1 (NR5A2) inverse agonists, primary screen, cell-based, luminescence, HEK293T, StAR-luciferase reporter | LRH-1 transfected, 24 h | inhibition, % at 3.6 µM | 0.13% of 360,000 active | AID 602396, 2012;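 active means inhibition above the mean inhibition of all tested compounds plus 3 SD, cut at about 73% in these data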;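 further: 0% = DMSO wells and 100% = reporter-only cells lacking LRH-1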
Gal4-VP16 ctr: Gal4-VP16 luciferase reporter inhibitors, counter-screen for COUP-TFII antagonist project, cell-based, luminescence, HEK293; inhibition, % at 8.5 µM; 25% of 2,500 active; AID 687007, 2013; shares compounds with NR2F2 inh; in the data active means inhibition above about 13%
NR2F2 inh conf: NR2F2 transcriptional activity inhibitors, confirmation, cell-based, luciferase reporter, HEK293, triplicate; inhibition, % at 8.5 µM; HEK293 NGFI-A luciferase reporter, luminescence; shares compounds with NR2F2 inh; 45% of 2,500 active;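 active means mean inhibition over three repeats above a set limit taken from the earlier primary screen, cut at about 38% in these data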;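 further: 100% = cells given the luciferase reporter alone without the COUP-TF2 vector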
An asterisk follows results filed as active; nt = no result shown. Shown are actives, neighbours in structure and some others; about 0.81% of the full set was active somewhere.

SMILES	SRC1 inh	SRC2 inh	NR2F2 inh	NCOA3 inh	LRH-1 inv ag	Gal4-VP16 ctr	NR2F2 inh conf
COc1ccc(NC(=O)c2cccc([N+](=O)[O-])c2)cc1	-30.5	-35.5	-15.5	-35.9	2.2	nt	nt
COc1ccc(C(=O)Nc2ccc(OC)c(OC)c2)cc1	-47.8	-21.2	-35.2	-45.6	-30.3	nt	nt
CCCCCCCCCC[n+]1cccc2c3ccccc3ccc21	58.4	43.8	82.9*	81.5*	90.0*	19.6*	81.6*
Cc1ccc(S(=O)(=O)N(C)C)cc1NC(=O)C(C)OC(=O)C1CCCC1 (centres undefined)	10.4	-10.1	-1.2	10.9	-20.0	nt	nt
O=C(CN1C(=O)NC2(CCc3ccccc32)C1=O)Nc1ccccc1OC(F)F (centres undefined)	6.7	-17.4	-23.5	13.6	14.1	nt	nt
Cc1cccc(N2N=C(C(=O)N3CC(=O)Nc4ccccc43)CCC2=O)c1	-20.8	-6.6	0.5	3.7	6.3	nt	nt
C[n+]1cc2c3c(ccc2c2ccc4cc5c(cc4c21)OCO5)OCO3	nt	87.3*	105.8*	nt	nt	95.3*	106.6*
Cc1cccc(NC(=O)c2ccc(C3SCC(=O)N3CCc3ccccc3)cc2)c1 (centres undefined)	10.0	27.9	45.4*	6.1	-8.9	4.3	12.2
COc1ccc(/C=C/C(=O)O)cc1S(=O)(=O)NCc1ccco1	20.8	-18.4	-1.5	19.4	10.3	nt	nt
CC1Sc2ccc(S(=O)(=O)N3CCC(C(=O)Nc4ccc(Cl)cc4)CC3)cc2NC1=O (centres undefined)	3.3	23.2	65.8*	17.9	21.8	16.1*	72.5*
COc1ccc(-c2cn(CCC(=O)NCc3ccc(C)cc3)c(CCN)n2)cc1	-13.7	-3.3	22.9	-7.9	8.5	nt	nt
FC(F)(F)c1cccc(Cc2noc(CN3CCC(c4ccncc4)CC3)n2)c1	13.7	10.5	52.5*	8.9	34.4	6.6	35.5
CC(C)Oc1cccc(NC(=O)C2(C)CCCN2C(=O)C(C)C)c1 (centres undefined)	-11.8	17.4	2.2	0.8	15.2	nt	nt
COc1ccc(-c2nc(N3CCCCCC3)sc2C(=O)c2ccccc2)cc1	-8.7	-35.2	57.6*	6.4	-3.7	-10.6	-1.8
Cc1cc(NC(=O)c2ccc(Cn3nc(C)c(Br)c3C)o2)no1	14.2	2.2	1.0	11.3	-3.1	nt	nt
Cc1c(C(=O)Nc2ccncc2)sc2nc(-c3ccccc3)cn12	6.7	11.2	51.7*	7.3	-36.1	-41.0	11.5
CCOc1ccc(CCNC(=O)c2cc3sccc3n2CC)cc1OC	nt	12.0	56.7*	nt	nt	-10.2	19.7
Cc1ccnc(NS(=O)(=O)c2ccc3c(c2)CCO3)c1	nt	-3.7	-4.3	nt	nt	nt	nt
CC(=O)Nc1cccc(-c2ccnc3c2CC(C(=O)Nc2ccc(F)c(Cl)c2)O3)c1 (centres undefined)	4.5	-9.7	5.1	-11.6	1.1	nt	nt
COc1ccc2cc3cc(C(=O)Nc4ccc5c(c4)OCCO5)oc3nc2c1	-20.6	-18.8	-7.8	3.6	-13.5	nt	nt
Cc1cc(Cl)c(S(=O)(=O)N2CCN(c3ccccn3)CC2)cc1OCC(=O)NC1CCCCC1	11.7	34.1	42.9*	11.5	6.2	1.4	7.2
COc1ccc(CC(=O)Nc2cccc(S(=O)(=O)N3CCOCC3)c2)cc1OC	20.8	0.8	47.0*	23.8	26.6	1.5	30.0
CC(C)(C)c1ccc(C(=O)O/N=C(\N)c2ccccc2)cc1	82.3*	80.2*	86.1*	82.0*	69.2	66.5*	90.7*
CCc1c(OC(C)=O)c2ccccc2n(C)c1=O	-19.7	-5.2	-8.5	24.0	-13.0	nt	nt
COc1cc2nc(=S)n3[nH]c(CCn4c(C)nc5ccccc54)nc3c2cc1OC	-11.4	-36.9	14.3	-2.8	-10.0	nt	nt
SMILES	SRC1 inh	SRC2 inh	NR2F2 inh	NCOA3 inh	LRH-1 inv ag	Gal4-VP16 ctr	NR2F2 inh conf
COc1ccc(NC(=O)C2Cc3c(-c4cccc(F)c4)ccnc3O2)cc1OC (centres undefined)	9.1	29.9	51.6*	16.1	-2.8	1.0	34.1
Cc1sc(-c2ccccn2)nc1OC(=O)c1ccc(F)cc1F	4.3	7.9	37.8*	32.6	9.8	-15.6	29.6
CCN(CC)CCNC(=O)Cn1ncc2ccccc2c1=O	15.8	-13.3	8.6	14.9	7.4	nt	nt
CCc1cc(=O)oc2cc(C)cc(OC(C)C(=O)NC3CCN(Cc4ccccc4)CC3)c12 (centres undefined)	-13.2	-4.7	12.1	-1.1	-5.2	nt	nt
Cc1cccn2cc(-c3ccc(NC(=O)Cc4ccccc4)cc3)nc12	7.4	0.1	54.0*	-16.3	-10.7	0.4	-16.5
CCOC(=O)c1cnc2c(OC)cccc2c1N1CCN(c2ccccc2OC)CC1	-7.6	-12.8	1.6	15.3	9.1	nt	nt
COC(=O)Nc1cc(C)nc2ccccc12	4.8	-9.7	-2.6	13.5	16.6	nt	nt
COCCNc1nc(NCc2ccc(C(C)C)cc2)c2sccc2n1	19.4	3.4	38.1*	9.8	7.4	1.0	22.0
CCCCCCCCNc1ncnc2ccccc12	27.1	nt	nt	20.4	52.8	nt	nt
CCCCCCC(=O)N(O)C1CC(=O)N(Cc2ccccc2)C1=O (centres undefined)	2.0	9.0	29.3	8.3	11.9	nt	nt
O=C(CCCN1C(=O)/C(=C/c2ccccc2Cl)SC1=S)NNC(=O)c1ccc(Cl)cc1Cl	27.4	80.6*	71.7*	33.6	2.8	39.3*	41.7*
CC(=O)NC1C(=O)N(CCc2ccccc2)c2ccc(Br)cc21 (centres undefined)	-3.0	5.4	15.4	14.8	4.1	nt	nt
CC(C)(C)NC(=O)C[n+]1ccc(C(N)=O)cc1	12.2	-1.8	-5.2	3.4	-8.4	nt	nt
CCc1ccc(NC(=O)C2=CC(c3ccc(OC)c(OC)c3)=NS(=O)(=O)N2C)cc1	-4.3	11.5	38.2*	6.9	20.7	-2.2	25.9
Cc1ccc(NC(=O)C2CCCN(C(=O)c3ccc(Cl)cc3)C2)cc1S(=O)(=O)N1CCOCC1 (centres undefined)	12.1	-11.8	37.6*	9.5	14.9	-7.2	3.0
CCCCCC[n+]1ccccc1/C=C/c1ccc(N(C)C)cc1	71.5*	22.7	92.2*	82.2*	98.4*	25.1*	89.3*
COCc1cccc(-c2csc(C(O)c3ccc(OC)cc3)n2)c1 (centres undefined)	0.2	-12.1	4.9	-6.5	-7.3	nt	nt
CC(NC(=O)CN1C(=O)COc2ccccc21)c1ccccc1 (centres undefined)	-15.3	-24.0	7.2	7.0	-17.5	nt	nt
O=C(c1ccc2c3c(cccc13)CC2)C1CCCN(Cc2ccncc2)C1 (centres undefined)	12.0	13.4	52.9*	8.2	15.4	18.9*	30.2
Cc1ccc(NC(=O)O/N=C/c2c(C)nn(C(C)(C)C)c2C)cc1Cl	91.3*	94.6*	100.0*	91.9*	88.4*	92.9*	109.9*
